Data: PubChem BioAssay (NCATS)
Inconclusive results are not listed. Calls of active or inactive are those of the source.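 Rule for the calls, unless noted: active = compounds whose dose series gives a full or clear partial fitted curve of increased nuclear translocation; inconclusive = weak partial curve or effect only at the top dose; inactive = no dose-dependent translocation response.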

Tested on: not listed separately
Test: Stat Signaling Pathway (AID 446; active = well fitted curve in either direction with a large enough effect, not every such curve was filed as active;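 note: ME-180 cervical cancer cells given 40 pM IL-6 alongside compound; SIE-controlled beta-lactamase reporter measured as 460/530 nm FRET emission ratio; % is set by controls: 0 for no effect and ±100 for the full control effect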)
Settings: ME-180 (cervical carcinoma) SIE beta-lactamase reporter, IL-6 stimulated, 5 h; at 17.2 µM (top of the series) unless noted
Summary of the method: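 FRET read-out (405 nm excitation, 460/530 nm emission) of a beta-lactamase reporter under a STAT-inducible element in ME-180 cervical carcinoma cells. Cells with compound receive 40 pM IL-6 for 5 h. Values are normalised to AC90 stimulation and AC90 JAK-inhibitor controls.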

activity, negative = inhibition, inactive:
Cn1cc(Cl)nc1C(O)c1ccccc1 (stereo not given) 6.92%
CC(C)Cc1[nH]c(=O)c(C#N)c2c1COC(C)(C)C2 2.18%
Cc1ccc(NC(=O)c2cc(N3CCOCC3)nc3ccccc23)cc1 -12.2%
CCOC(=O)C(OC(=O)c1sc(=S)n(C)c1C)C(C)=O (stereo not given) 9.46%
CC(C)N1CCc2c(sc(N)c2C#N)C1 -5%
O=c1[nH]nc2n1CCCCC2 7.42%
CCOc1ccc(N=C2C(=O)N(CN3CCOCC3)c3ccccc32)cc1 -3%
Cn1ncc(N=Cc2c(O)ccc3ccccc23)c1C(=O)N1CCOCC1 -16.5%
CC1(C)Cc2c(c(-c3ccccc3Cl)[nH]c(=O)c2C#N)CO1 2.62%
CC1CC(C(F)(F)F)n2ncnc2N1 (stereo not given) 12.9%
Cc1nc2c(=O)n(C)c(=O)[nH]c2n1Cc1ccccc1 -0.854%
CN1CCC2(CC1)C1CN(C)CC=C1C(C#N)=C(N)C2(C#N)C#N (stereo not given) 12.8%
O=C(CCC(=O)CCN1CCCCC1)CCN1CCCCC1 1.96%
CC1(C(=O)CSc2n[nH]c(-c3ccccc3Cl)n2)CCC(=O)O1 (stereo not given) 0.984%
Cc1ccc(-n2[nH]c(C)c(C=Nc3cc(C)ccn3)c2=O)cc1 4.82%
COc1cccc(/C(O)=C2\C(=O)C(=O)N(c3ccccn3)C2c2ccccc2OC)c1 (stereo not given) 1.49%
CCCNc1ncnc2c1cnn2-c1ccc(OC)cc1 -8.63%
Cc1ccc(OCC(=O)NCC(=O)n2nc(C)cc2C)cc1 -3.12%
CC/C(C)=C1\SC(N2CCN(C(C)=O)CC2)=NC1=O 8.03%
CCN(CC)c1nc(C)c2c(c1C#N)CC(C)(C)OC2 7.18%
Cc1nc(NCCCO)c(C#N)c2c1COC(C)(C)C2 1.39%
O=C(NCCN1CCOCC1)c1ccc(=O)oc1 4.33%
O=C(c1ccc(-n2cnnn2)cc1)N1CCOCC1 12.1%
CCc1nc(SCc2cccnc2)c(C#N)cc1C 0.873%
C1CNCCNCCCNCCNC1 -11.5%
CCOC(=O)C1=C(N)n2c(s/c(=C\c3ccco3)c2=O)=C(C(=O)OC(C)C)C1c1ccco1 (stereo not given) 4.26%
CC(C)CCNc1nc2c(cc1C#N)COC(C)(C)C2 4.4%
Cn1c(=O)c2c(nc(NCc3ccc4c(c3)OCO4)n2Cc2ccccc2F)n(C)c1=O -25.4%
Cc1cc(C)n(-c2c(F)c(F)c(CN3CCCCC3)c(F)c2F)n1 5.23%
COc1ccc(C2(CN(C(C)=O)C(C)=O)CCCC2)cc1OC 1.89%
COc1ccc(CCNC2CC(C)N(C)CC2C)cc1OC (stereo not given) 4.89%
N#CC1=C(N)N2C(=C(C#N)C1c1ccccc1)Sc1ccccc12 (stereo not given) 3.71%
O=C1C2CC=C(Cl)CC2C(=O)N1CNc1ccccn1 (stereo not given) 7.34%
CCc1nc2n[nH]c(N)c2c2c1CCCC2 -2.34%
COc1ccc[nH]c1=O 3.09%
COc1ccc(C(C)=O)cc1CSCCC(=O)O 15.2%
COC(=O)c1[nH]c2cc(OC)ccc2c1NC(=O)CN1CCC(C(N)=O)CC1 0.718%
CCOCCn1c(SC)nc2c1c(=O)[nH]c(=O)n2C -1.1%
CCOc1ccc(C2/C(=C(/O)c3ccc(OC)cc3)C(=O)C(=O)N2c2cc(C)on2)cc1OC (stereo not given) -9.83%
c1csc(Cc2nn3c(-c4ccncc4)nnc3s2)c1 -2.56%

Biological target: Glucocorticoid receptor (Homo sapiens) (UniProt P04150)
Sequence (P04150 whole entry, looked up): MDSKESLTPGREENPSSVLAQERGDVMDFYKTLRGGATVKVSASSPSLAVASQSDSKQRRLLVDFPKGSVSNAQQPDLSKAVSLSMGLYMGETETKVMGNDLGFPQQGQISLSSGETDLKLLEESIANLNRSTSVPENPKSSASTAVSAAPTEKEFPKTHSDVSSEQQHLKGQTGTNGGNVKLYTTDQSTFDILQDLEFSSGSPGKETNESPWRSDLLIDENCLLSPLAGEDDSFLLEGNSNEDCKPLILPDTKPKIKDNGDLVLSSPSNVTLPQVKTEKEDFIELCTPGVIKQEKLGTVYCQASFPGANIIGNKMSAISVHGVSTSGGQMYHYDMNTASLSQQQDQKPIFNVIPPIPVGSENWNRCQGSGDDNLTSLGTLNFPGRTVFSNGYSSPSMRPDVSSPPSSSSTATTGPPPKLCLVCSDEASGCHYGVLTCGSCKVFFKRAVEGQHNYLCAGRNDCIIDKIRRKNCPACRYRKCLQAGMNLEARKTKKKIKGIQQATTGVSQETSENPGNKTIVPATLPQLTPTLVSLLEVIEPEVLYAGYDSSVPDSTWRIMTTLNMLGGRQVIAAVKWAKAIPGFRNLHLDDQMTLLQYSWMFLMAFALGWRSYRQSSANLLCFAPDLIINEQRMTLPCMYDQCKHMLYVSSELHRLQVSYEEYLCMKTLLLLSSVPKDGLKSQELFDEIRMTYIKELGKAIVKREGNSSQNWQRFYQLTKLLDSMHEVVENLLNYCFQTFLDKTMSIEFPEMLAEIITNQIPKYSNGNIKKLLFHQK
Test: GR-GFP Redistribution (AID 450); note: potency is the fitted concentration of half-maximal effect
Settings: U2OS GR-GFP nuclear translocation, laser cytometry, 2 h; series mostly up to 20.6 µM

Potency, inactive:
Cn1cc(Cl)nc1C(O)c1ccccc1 (stereo not given) > 20.6 µM
CC(C)Cc1[nH]c(=O)c(C#N)c2c1COC(C)(C)C2 > 20.6 µM
Cc1ccc(NC(=O)c2cc(N3CCOCC3)nc3ccccc23)cc1 > 20.6 µM
CCOC(=O)C(OC(=O)c1sc(=S)n(C)c1C)C(C)=O (stereo not given) > 20.6 µM
CC(C)N1CCc2c(sc(N)c2C#N)C1 > 20.6 µM
O=c1[nH]nc2n1CCCCC2 > 20.6 µM
CCOc1ccc(N=C2C(=O)N(CN3CCOCC3)c3ccccc32)cc1 > 20.6 µM
Cn1ncc(N=Cc2c(O)ccc3ccccc23)c1C(=O)N1CCOCC1 > 20.6 µM
CC1(C)Cc2c(c(-c3ccccc3Cl)[nH]c(=O)c2C#N)CO1 > 20.6 µM
CC1CC(C(F)(F)F)n2ncnc2N1 (stereo not given) > 20.6 µM
Cc1nc2c(=O)n(C)c(=O)[nH]c2n1Cc1ccccc1 > 20.6 µM
CN1CCC2(CC1)C1CN(C)CC=C1C(C#N)=C(N)C2(C#N)C#N (stereo not given) > 20.6 µM
O=C(CCC(=O)CCN1CCCCC1)CCN1CCCCC1 > 20.6 µM
CC1(C(=O)CSc2n[nH]c(-c3ccccc3Cl)n2)CCC(=O)O1 (stereo not given) > 20.6 µM
Cc1ccc(-n2[nH]c(C)c(C=Nc3cc(C)ccn3)c2=O)cc1 > 20.6 µM
COc1cccc(/C(O)=C2\C(=O)C(=O)N(c3ccccn3)C2c2ccccc2OC)c1 (stereo not given) > 20.6 µM
CCCNc1ncnc2c1cnn2-c1ccc(OC)cc1 > 20.6 µM
Cc1ccc(OCC(=O)NCC(=O)n2nc(C)cc2C)cc1 > 20.6 µM
CC/C(C)=C1\SC(N2CCN(C(C)=O)CC2)=NC1=O > 20.6 µM
CCN(CC)c1nc(C)c2c(c1C#N)CC(C)(C)OC2 > 20.6 µM
Cc1nc(NCCCO)c(C#N)c2c1COC(C)(C)C2 > 20.6 µM
O=C(NCCN1CCOCC1)c1ccc(=O)oc1 > 20.6 µM
O=C(c1ccc(-n2cnnn2)cc1)N1CCOCC1 > 20.6 µM
CCc1nc(SCc2cccnc2)c(C#N)cc1C > 20.6 µM
C1CNCCNCCCNCCNC1 > 20.6 µM
CCOC(=O)C1=C(N)n2c(s/c(=C\c3ccco3)c2=O)=C(C(=O)OC(C)C)C1c1ccco1 (stereo not given) > 20.6 µM
CC(C)CCNc1nc2c(cc1C#N)COC(C)(C)C2 > 20.6 µM
Cn1c(=O)c2c(nc(NCc3ccc4c(c3)OCO4)n2Cc2ccccc2F)n(C)c1=O > 20.6 µM
Cc1cc(C)n(-c2c(F)c(F)c(CN3CCCCC3)c(F)c2F)n1 > 20.6 µM
COc1ccc(C2(CN(C(C)=O)C(C)=O)CCCC2)cc1OC > 20.6 µM
COc1ccc(CCNC2CC(C)N(C)CC2C)cc1OC (stereo not given) > 20.6 µM
N#CC1=C(N)N2C(=C(C#N)C1c1ccccc1)Sc1ccccc12 (stereo not given) > 20.6 µM
O=C1C2CC=C(Cl)CC2C(=O)N1CNc1ccccn1 (stereo not given) > 20.6 µM
CCc1nc2n[nH]c(N)c2c2c1CCCC2 > 20.6 µM
COc1ccc[nH]c1=O > 20.6 µM
COc1ccc(C(C)=O)cc1CSCCC(=O)O > 20.6 µM
COC(=O)c1[nH]c2cc(OC)ccc2c1NC(=O)CN1CCC(C(N)=O)CC1 > 20.6 µM
CCOCCn1c(SC)nc2c1c(=O)[nH]c(=O)n2C > 20.6 µM
CCOc1ccc(C2/C(=C(/O)c3ccc(OC)cc3)C(=O)C(=O)N2c2cc(C)on2)cc1OC (stereo not given) > 20.6 µM
c1csc(Cc2nn3c(-c4ccncc4)nnc3s2)c1 > 20.6 µM
